A short description of assay [1]: qHTS assay for small molecule agonists of the antioxidant response element (ARE) signaling pathway measured by Nrf2-dependant transcriptional activity - cell viability counter screen (AID 720653; active = well fitted curve in the direction sought with a large enough effect in the repeat runs; an effect the other way counts as inactive or inconclusive; also: % is scaled to controls: 0 for no effect and ±100 for the full control effect). The settings on record: ARE-bla HepG2 viability, CellTiter-Glo ATP luminescence, 16 h; max response: stronger effect = lower value. Put shortly:
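ARE-bla HepG2 cells (2,000/well) rested 5 hrs at 37C/5% CO2, then exposed to compounds in DMSO for 16 hrs. Viability was read in the same wells as intracellular ATP by luminescence, 30 min at room temperature after reagent addition.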

A short description of assay [2]: qHTS assay for cell viability of HEK293 cells (AID 743288). Also: % is scaled to controls: 0 for no effect and ±100 for the full control effect; nearly all actives have a fitted effect of over 50% in size. The note with it: ATP luminescence (CellTiter-Glo), 18 h; max response: stronger effect = lower value. Summed up:
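Quantitative high-throughput screen: compounds were pinned onto parental HEK293 cells (2,000 per well) after a minimum 5 h settling at 37 C, incubated 18 h at 37 C, and intracellular ATP measured by luciferase luminescence.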

The nature of assay [3]: qHTS assay for cell viability of the p53RE-bla HCT-116 cell line (AID 743292). Also: % is scaled to controls: 0 for no effect and ±100 for the full control effect; nearly all actives have a fitted effect of over 55% in size. Summed up: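 In this qHTS counter-screen, metabolically competent p53RE-bla HCT-116 cells were counted via their ATP content. Compounds were applied for 16 h at 37 C and luciferase-coupled luminescence was measured.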
On the technique in general: In qHTS, concentration-response curves come from the screen itself.

Assay [4] is described as follows: qHTS profiling of the MIPE4 collection as inhibitors of Plasmodium falciparum (3D7) proliferation (AID 743344; call rule not given here;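 also: scaled between DMSO vehicle wells and 0.29 µM artemisinin as full inhibition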). The note with it: P. falciparum 3D7 in erythrocytes, SYBR Green DNA fluorescence, 72 h; at 28.5 µM (top of the series) unless noted. Summed up:
(§1)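 Parasite DNA was quantified by SYBR Green I fluorescence (ex 485, em 535 nm) after overnight lysis in saponin/Triton buffer at room temperature. Cultures at 0.3% parasitemia and 2.5% hematocrit were first exposed to compound for 72 h at 37 C; signals were normalised to artemisinin (0.29 uM) and vehicle wells.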

Assay [5] is described as follows: qHTS profiling of the MIPE4 collection as inhibitors of Plasmodium falciparum (DD2) proliferation (AID 743345; call rule not given here). The settings on record: P. falciparum Dd2 in erythrocytes, SYBR Green DNA, 72 h; at 28.5 µM (top of the series) unless noted. Summed up: as §1
Assay [6] in a line: qHTS profiling of the MIPE4 collection as inhibitors of Plasmodium falciparum (DD2) proliferation (Rep 2) (AID 743346; call rule not given here). The note with it: P. falciparum Dd2 in erythrocytes, SYBR Green DNA, 72 h; at 28.5 µM (top of the series) unless noted. Put shortly: as §1
Assay [7] is described as follows: qHTS profiling of the MIPE4 collection as inhibitors of Plasmodium falciparum (HB3) proliferation (AID 743347; call rule not given here;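 also: plate controls were DMSO vehicle wells for no effect and artemisinin wells for full effect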). The settings on record: P. falciparum HB3 in erythrocytes, SYBR Green DNA, 72 h; at 28.5 µM (top of the series) unless noted. Summed up:
as §1

A short description of assay [8]: High-throughput drug toxicity screening in the BPDCN cell line Gen2.2 (AID 1224824; call rule not given here;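 also: cells exposed to compounds for 48 h before reading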). The settings on record: Gen2.2 BPDCN cells; at 45.8 µM (top of the series) unless noted. Put shortly: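 Gen2.2, 500 cells/well, phenol red-free RPMI/10% FBS/Pen-Strep; 48 h cpd, 37 °C/5% CO2; CTG lum, 15 min RT. Norm: DMSO = 100%, bortezomib 9.2 uM final = 0%.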
A short description of assay [9]: qHTS assay for measurement of the activity of small molecule inhibitors on Zika virus induced Caspase-3 activity in human iPSC derived neural progenitor cells (hNPCs) (AID 1224857). Also: nearly all actives have a fitted effect of over 65% in size. Also: potency is read from the fitted curve at half-maximal effect. Summed up: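 In medium with heparin 2 ug/ml and cyclopamine 2 uM, hNPCs (350 cells/well) received compound for one hour and then Zika virus at 2 FFU/cell; caspase activity was measured by Caspase-Glo 3/7 luminescence 6 h post-infection.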

Assay [10] is described as follows: qHTS assay for measurement of the activity of small molecule inhibitors on Zika virus induced Caspase-3 activity in human astrocytoma cells (AID 1224859). Also: potency is read from the fitted curve at half-maximal effect. Summed up:
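A cell-based luminescent caspase-3/7 assay used SNB-19 cells infected with ZIKV (2 FFU/cell) for 6 h following 1 h compound pretreatment.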

Assay [11] is described as follows: qHTS Screen of the MIPE 4.0 Collection Against Ewings Sarcoma (RDES) (AID 1259252). Also: nearly all actives have a fitted effect of over 35% in size. Also: potency is read from the fitted curve at half-maximal effect. Put shortly:
(§2)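 Measured: ATP luminescence (CellTiter-Glo) 10 min after reagent addition, following 48 h drug treatment. Relative luciferase units converted to percent activity, with no-cell wells as full and DMSO wells as zero inhibition.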

Assay [12] is described as follows: qHTS Screen of the MIPE 4.0 Collection Against Ewings Sarcoma (TC71) (AID 1259253).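 Also: 100% = DMSO-treated cells and 0% = medium-only wells without cells; nearly all actives have a fitted effect of over 40% in size.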 Summed up:
as §2

Assay [13] is described as follows: qHTS Screen of the MIPE 4.0 Collection Against Ewings Sarcoma (EW8) (AID 1259255).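 Also: 100% = DMSO-treated cells and 0% = medium-only wells without cells; nearly all actives have a fitted effect of over 35% in size.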 Put shortly:
as §2

Assay [14] can be described thus: High-throughput drug toxicity screening in the BPDCN cell line Cal-1 (AID 1224825; call rule not given here). The settings on record: Cal-1 BPDCN cell viability, qHTS; at 45.8 µM (top of the series) unless noted. Put shortly: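 Viability of the BPDCN line Cal-1 is measured as ATP-based luminescence (CellTiter-Glo) following 48 h incubation with compounds. Percent activity uses DMSO-treated wells as 100% and 9.2 uM bortezomib as 0%.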

A short description of assay [15]: qHTS Assay for Identifying Gametocytocidal Compounds (AID 743244).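 Also: % is scaled to controls: 0 for no effect and ±100 for the full control effect; actives lower the fluorescent signal which means gametocytes are killed.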 The settings on record: P. falciparum 3D7 stage III-V gametocytes, alamarBlue, 72 h; max response: stronger effect = lower value. Put shortly: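 In this qHTS viability screen, late-stage 3D7 gametocytes are incubated with compound for 72 h, then with alamarBlue for 24 h; reduced resorufin fluorescence marks killing.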

Assay [16] has as its target T1, Hexokinase-4 (Homo sapiens) + Glucokinase regulatory protein (Homo sapiens) (UniProt P35557+Q14397). Nature of the assay: qHTS assay for inhibitors of recombinant human GCK-GKRP interaction: Diaphorase-coupled assay (AID 743205). Summed up:
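Inhibitors of the GCK–GKRP complex relieve GKRP suppression of GCK, detected through a G6PDH–diaphorase cascade reducing resazurin. Human GST-GCK and FLAG-GKRP are used at 10 nM with 5 mM glucose and 0.4 mM ATP.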

The target in assay [17] is T1, Hexokinase-4 (Homo sapiens) + Glucokinase regulatory protein (Homo sapiens). The assay is described as follows: qHTS assay for inhibitors of recombinant human GCK-GKRP interaction: ADP-Glo assay (AID 743206).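 Also: plate controls were DMSO plus enzyme for no effect and no enzyme for full effect.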 Put shortly:
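Pin-transferred compounds meet a 15 nM GST-GCK/15 nM FLAG-GKRP/2 uM S6P mix (dispense concentrations). ATP is then added to 0.4 mM final with 5 mM glucose, and the reaction runs 60 min at room temperature. ADP is quantified luminescently.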

Where “and” joins values, the source holds several entries; their conditions need not be identical. Equal values may be shown once. Results filed as inconclusive are left out. Calls of active or inactive are those of the source. Unless noted, calls follow the shape of the dose curve; as a rule, active = well fitted curve in the direction sought with a large enough effect; inconclusive = small, poorly fitted or top-dose-only effect, or another doubt; inactive = no such curve, though single readings can be large; an effect the other way counts as inactive or inconclusive.

T1 sequence (P35557 whole entry, looked up): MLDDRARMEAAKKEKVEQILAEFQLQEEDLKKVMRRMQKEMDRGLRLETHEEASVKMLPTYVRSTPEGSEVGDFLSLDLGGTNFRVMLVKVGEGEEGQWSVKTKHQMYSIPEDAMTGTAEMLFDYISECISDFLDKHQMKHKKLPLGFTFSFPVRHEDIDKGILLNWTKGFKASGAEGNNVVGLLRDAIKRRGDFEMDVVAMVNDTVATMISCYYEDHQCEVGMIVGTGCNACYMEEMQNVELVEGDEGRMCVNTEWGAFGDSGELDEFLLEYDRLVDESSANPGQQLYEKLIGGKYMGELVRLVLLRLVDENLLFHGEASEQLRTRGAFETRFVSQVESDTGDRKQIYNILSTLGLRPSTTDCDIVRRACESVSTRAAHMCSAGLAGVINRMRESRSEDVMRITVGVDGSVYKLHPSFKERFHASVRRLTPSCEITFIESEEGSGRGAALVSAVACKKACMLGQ
T1 sequence (Q14397 whole entry, looked up): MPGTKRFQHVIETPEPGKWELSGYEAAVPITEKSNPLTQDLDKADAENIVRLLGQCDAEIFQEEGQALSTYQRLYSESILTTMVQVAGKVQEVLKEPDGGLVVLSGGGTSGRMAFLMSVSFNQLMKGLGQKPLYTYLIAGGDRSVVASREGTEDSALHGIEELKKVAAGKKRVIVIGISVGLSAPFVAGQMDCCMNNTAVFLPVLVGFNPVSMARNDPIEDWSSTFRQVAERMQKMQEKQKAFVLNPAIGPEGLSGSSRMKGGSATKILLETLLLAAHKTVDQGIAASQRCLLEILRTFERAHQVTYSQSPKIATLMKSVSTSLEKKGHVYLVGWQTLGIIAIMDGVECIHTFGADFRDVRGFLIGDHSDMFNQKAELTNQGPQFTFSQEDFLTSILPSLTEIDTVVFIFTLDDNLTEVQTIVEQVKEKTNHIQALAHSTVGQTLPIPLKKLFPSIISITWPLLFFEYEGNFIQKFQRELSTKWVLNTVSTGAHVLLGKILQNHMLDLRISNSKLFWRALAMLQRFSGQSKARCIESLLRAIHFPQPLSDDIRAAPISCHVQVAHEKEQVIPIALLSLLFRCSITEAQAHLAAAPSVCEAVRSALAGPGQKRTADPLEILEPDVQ

`c1ccc2[nH]c(-c3cscn3)nc2c1`: the max response is -11.8% (inactive) and -19.5% (inactive) in assay [1]; -17.6% (inactive) and -12.7% (inactive) in assay [2]. Moreover, the Potency result in [3], in assay [11], in assay [12] and in assay [13] was “inactive” each time. In [4], this compound yielded a parasite growth, % of DMSO control of 11.2%. The compound also came in with a parasite growth remaining, % of DMSO control (lower = more inhibition) in [5] of 87.1%. The parasite growth, % of control (lower = inhibition) in [6] came to 33.5%. In assay [7], this compound gave a growth, % of control of 9.5%. The cell viability, % of control (lower = more cytotoxic) in assay [8] worked out at 245%. In addition, the Potency in assay [9] and in [10] was 16.6 µM (active) in each case.

Consider `Clc1ccc(C(Cn2ccnc2)OCc2ccc(Sc3ccccc3)cc2)c(Cl)c1` (stereo not given), for which the parasite growth, % of DMSO control in [4] came to 5.64%. The compound also registered a parasite growth remaining, % of DMSO control (lower = more inhibition) in [5] of 6.46%. Also, in assay [6], the parasite growth, % of control (lower = inhibition) stood at 18.3%. This compound also showed a growth, % of control in assay [7] of 9.13%. The cell viability, % of control (lower = more cytotoxic) in assay [8] was found to be 183%. Further, the viability (% of control) in [14] was determined as 100%. Further, the Potency entry in assay [9] and in assay [10] was “inactive” each time.

Consider `N=C(N=C(N)N)N1CCOCC1`, for which the max response in [15] is 0.738% (inactive). Moreover, the parasite growth, % of DMSO control in assay [4] came to 106%. Moreover, the parasite growth remaining, % of DMSO control (lower = more inhibition) in assay [5] turned out to be 96.2%. The parasite growth, % of control (lower = inhibition) in assay [6] is 93.1%. In assay [7], this compound came in with a growth, % of control of 101%. Moreover, in assay [8], the cell viability, % of control (lower = more cytotoxic) turned out to be 139%. In assay [14], the viability (% of control) was 127%. In addition, the Potency result in assay [9] and in [10] was “inactive” each time.

Consider `O=c1c(O)c(-c2ccc(O)cc2O)oc2cc(O)cc(O)c12`, for which the max response in [1] was 6.53% (inactive); in assay [15], 11.7% (inactive); in assay [2], -9.35% (inactive). Moreover, the result in assay [16] and in assay [17] was inactive. Also, the Potency result in [3], in assay [9], in assay [10], in assay [11] and in assay [12] was “inactive” in each case. In addition, in assay [4], the parasite growth, % of DMSO control is 80.8%. In assay [5], this compound yielded a parasite growth remaining, % of DMSO control (lower = more inhibition) of 71%. In addition, the parasite growth, % of control (lower = inhibition) in assay [6] is 111%. The growth, % of control in assay [7] came to 99.8%. In assay [8], the cell viability, % of control (lower = more cytotoxic) was determined as 74.1%.

`C[C@]12CCC(=O)C=C1CC[C@@H]1[C@H]2[C@@H](O)C[C@@]2(C)[C@H]1CC[C@]2(O)C(=O)CO`: the parasite growth, % of DMSO control in [4] came out at 76.9%. Besides, the parasite growth remaining, % of DMSO control (lower = more inhibition) in assay [5] turned out to be 93.1%. Moreover, in assay [6], the parasite growth, % of control (lower = inhibition) is 74.9%. This compound showed a growth, % of control in assay [7] of 63%. Also, the cell viability, % of control (lower = more cytotoxic) in [8] was 208%. Moreover, the Potency result in [9], in assay [10], in assay [12] and in assay [13] was “inactive” in each case. Moreover, the Potency in assay [11] is 20.9 µM (active).

Turning to `O=C(O)c1cc(=O)c2c(OCC(O)COc3cccc4oc(C(=O)O)cc(=O)c34)cccc2o1`, in assay [4], the parasite growth, % of DMSO control came out at 85.2%. The same compound registered a parasite growth remaining, % of DMSO control (lower = more inhibition) in [5] of 96.7%. Further, the parasite growth, % of control (lower = inhibition) in assay [6] is 106%. Besides, the growth, % of control in assay [7] came out at 81%. Besides, the cell viability, % of control (lower = more cytotoxic) in assay [8] was 106%. In addition, the Potency result in assay [9], in [10], in assay [11], in [12] and in assay [13] was “inactive” in each case.

The values above are taken from PubChem BioAssay (NCATS).
